# From PubChem
# G9a inh = qHTS Assay for Inhibitors of Histone Lysine Methyltransferase G9a; Histone-lysine N-methyltransferase EHMT2 (Homo sapiens), Q96KQ7; G9a H3K9 monomethylation, AlphaScreen, 2 h; Potency, µM (series often up to 102 µM), for the others: at the highest dose activity, negative = inhibition, usual class: inhibitors; 350,000 compounds, 8.8% hits; note: potency is the fitted concentration of half-maximal effect; % is set by controls: 0 for no effect and ±100 for the full control effect; nearly all actives have a fitted effect of over 75% in size
# Target sequence (Q96KQ7 913-1193 limits assumed): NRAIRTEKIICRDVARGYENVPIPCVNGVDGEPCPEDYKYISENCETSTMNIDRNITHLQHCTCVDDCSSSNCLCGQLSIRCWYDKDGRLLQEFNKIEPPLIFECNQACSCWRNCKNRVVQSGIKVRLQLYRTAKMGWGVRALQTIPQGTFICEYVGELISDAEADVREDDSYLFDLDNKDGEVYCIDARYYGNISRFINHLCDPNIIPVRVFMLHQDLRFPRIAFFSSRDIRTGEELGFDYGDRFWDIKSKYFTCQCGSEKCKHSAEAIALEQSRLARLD
#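 Quantitative HTS format: methyltransferase activity on a biotin-tagged H3K9 peptide is measured by AlphaScreen, using a rabbit anti-monomethyl-H3K9 antibody with streptavidin donor and anti-IgG acceptor beads. Final levels are 20 nM enzyme, 500 nM peptide, 20 uM SAM; 2 h RT.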
# CtBP-E1A inh = qHTS Assay for Inhibitors of the CtBP/E1A Interaction; AlphaScreen GST-E1A/His-CtBP binding, 1536-well; stronger effect = lower value; activity change, % (concentration not given with the values); CtBP / adenovirus E1A interaction (AlphaScreen); 340,000 compounds, 0.49% hits; in the data active = activity change below about -65%; inconclusive = mostly about -30% to -63%; note: % is set by controls: 0 for no effect and ±100 for the full control effect
#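 Steps: dispense buffer (Tris pH 8.0, NaCl 300 mM, TCEP 1 mM, BSA, Tween 20); add 5X protein mix (GST-E1A, His-CtBP, 125 nM each); pin 23 nL compound; 2 h at 37 °C, dark; add 5X beads (50 ug/mL); 1 h; read.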
# Six1-Eya2 blk = qHTS Assay for Inhibitors of the Six1/Eya2 Interaction. Homeobox protein SIX1 (Homo sapiens) + Protein phosphatase EYA2 (Homo sapiens), …. AlphaScreen GST-Six1/His-Eya2 binding, biochemical; stronger effect = lower value. activity change, % (concentration not given with the values). 360,000 compounds, 0.56% hits. AID 651725, 2012; in the data active = activity change below about -65%; inconclusive = mostly about -30% to -63%; note: % is set by controls: 0 for no effect and ±100 for the full control effect
#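 AlphaScreen with GST-Six1 and His-Eya2 (5X mix: 250 nM and 500 nM), glutathione donor and nickel acceptor beads; buffer 50 mM Tris pH 8.0, 300 mM NaCl, 1 mM TCEP; 1 h at 37 C in the dark.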
# HP1b chromo inh = HTS for Inhibitors of HP1-beta Chromodomain Interactions with Methylated Histone Tails. Potency, µM (titrated, usually from 114 µM), inactives show at the highest dose activity change, negative = inhibition, usual class: inhibitors. Chromobox protein homolog 1 (Homo sapiens), P83916. 390,000 compounds, 0.56% hits. AlphaScreen HP1-beta / biotin-H3K9me3 peptide binding; note: potency is the fitted concentration of half-maximal effect; nearly all actives have a fitted effect of over 70% in size
# Target sequence (P83916 whole entry, looked up): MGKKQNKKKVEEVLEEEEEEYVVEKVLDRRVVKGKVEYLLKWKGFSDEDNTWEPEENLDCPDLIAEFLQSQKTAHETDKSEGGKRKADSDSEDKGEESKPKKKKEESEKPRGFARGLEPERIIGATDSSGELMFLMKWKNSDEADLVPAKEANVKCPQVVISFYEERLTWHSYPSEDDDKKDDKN
#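 Compound inhibition of the preformed complex between 50 nM HP1-beta and 50 nM biotinylated H3K9me3 peptide was read by AlphaScreen. Buffer was PBS pH 7.4 with 0.01% Tween-20. Incubations ran 30 min at room temperature, with 10 ug/mL donor/acceptor beads.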
# JMJD2A Tudor = qHTS Assay for Inhibitors of JMJD2A-Tudor Domain; Potency, µM (doses to about 114 µM), without a hit: top-dose activity change, negative = inhibition, usual class: inhibitors; AlphaScreen JMJD2A-Tudor / H3K4me3 peptide binding; Lysine-specific demethylase 4A (Homo sapiens), O75164; 390,000 compounds, 4.4% hits; note: potency is the fitted concentration of half-maximal effect; % is set by controls: 0 for no effect and ±100 for the full control effect; nearly all actives have a fitted effect of over 50% in size
# BAZ2B inh = qHTS Assay for Inhibitors of BAZ2B. AID 504333, 2011. Potency, µM (highest dose often 114 µM), inactives show at the highest dose activity change, negative = inhibition, most hits filed as inhibitors. Bromodomain adjacent to zinc finger domain protein 2B (Homo sapiens), Q9UIF8. AlphaScreen BAZ2B-H3K14Ac peptide displacement. 360,000 compounds, 4.4% hits; note: potency is the fitted concentration of half-maximal effect; % is set by controls: 0 for no effect and ±100 for the full control effect; nearly all actives have a fitted effect of over 60% in size
#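 Complex of BAZ2B and biotin-H3K14Ac (50 nM apiece) forms over 30 min at RT, then faces library compounds up to 110 uM for another 30 min; AlphaScreen beads added, 20 min dark incubation, luminescence read.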
# * marks the source's active call; other numbers are inactive results; u = inconclusive; x = no result given; [ ] = another dose, or the depositor's remark. A selection: hits, their analogues and other compounds. The true share with any hit is near 10%. Unless noted, calls come from the whole dose curve; as a rule, active = well fitted inhibition curve with a large enough effect; inconclusive = small, poorly fitted or top-dose-only effect; inactive = no such curve, though single readings can be large or run the other way.
SMILES,G9a inh,CtBP-E1A inh,Six1-Eya2 blk,HP1b chromo inh,JMJD2A Tudor,BAZ2B inh
COc1ccc(NC(=O)C2CCN(S(=O)(=O)c3cn(C)cn3)CC2)cc1Cl,11%[59 µM],x,x,11%,-9%,1%
Nc1nc(CN2CCC(Cc3ccccc3)CC2)nc(Nc2ccccc2)n1,-13%[12.7 µM],-7,-6,15%,u,-37%
CC(=O)C1=C(c2ccccc2)NC(=S)NC1c1cc(Cl)c(OC(C)C)c(Cl)c1 (configuration not stated),-8%[59 µM],-26,-20,u,-17%,-33%
COc1cc(Br)c(CC(=O)O)cc1OC,u,-2,8,8%,-30%,-26%
NNc1nc(C(F)(F)F)nc2ccccc12,32µM*,0,-2,23%,6%,2%
C[C@H]1C(=O)N(S(=O)(=O)c2ccc([N+](=O)[O-])cc2)[C@H]1c1ccc(F)cc1,x,x,x,29%,-8%,x
COc1ccc2nc(N(Cc3cccnc3)C(=O)CCc3ccccc3)sc2c1,-8%[59 µM],x,x,47%,-29%,-5%
O=C(CCc1nc2ccccc2c(=O)[nH]1)Nc1ccc(F)c([N+](=O)[O-])c1,40µM*,-2,-13,16%,-20%,-25%
CNC(=S)N/N=C/c1cc(Br)cc(Br)c1O,-7%,-97*,-90*,u,32µM*,3.2µM*
CCC1Nc2ncnc(N3CCN(c4ccccc4)CC3)c2N(Cc2ccc(C)cc2)C1=O (configuration not stated),u,-14,-17,-3%,56µM*,u
CC(C)CCCC(C)NC(C)C (configuration not stated),-29%[12.7 µM],x,x,x,x,x
CCCCn1c(=S)[nH]c2ccc(N3CCOCC3)cc2c1=O,20µM*,x,x,x,x,-17%
COc1cc(OC)c2ccc(=O)oc2c1C(CC(=O)N1CCCC1)c1ccc(N(C)C)cc1 (configuration not stated),u,-5,-11,-4%,u,-30%
Cc1cn([C@H]2C[C@H](N=[N+]=[N-])[C@H](CO)O2)c(=O)[nH]c1=O,38%[59 µM],x,x,x,x,x
Cc1oc(C(=O)O)cc1CSCc1ccoc1C(=O)O,45µM*,6,-13,13%,u,u
COc1ccc(-n2c(Cc3ccccc3)nnc2SCc2ccc([N+](=O)[O-])cc2)cc1,50µM*,-11,-6,-14%,u,u
Cc1ccc(-n2nnnc2SCC(=O)Nc2cc(C)on2)c(C)c1,5%,1,-8,29%[57 µM],-4%,-17%
Cc1ccc(NS(=O)(=O)c2ccc3[nH]c4c(c3c2)CCCCCC4)cc1,u,x,x,-5%[57 µM],u,40µM*
Cc1ccc(NC(=O)c2sccc2SCc2cccc(C(F)(F)F)c2)cc1,25µM*,42,31,144%,52%,52%
Cc1ccc(-c2nnc(SCc3ccc(C#N)cc3)n2Cc2ccco2)cc1,x,-6,-5,7%,79µM*,-35%
CCCCN1C[C@H](C)[C@@H](CC(=O)NCc2ccccc2)C1=O,45µM*,5,2,62%,-11%,-25%
COc1ccccc1N1CCN(C(CNC(=O)C(=O)NCCc2ccccc2)c2cccnc2)CC1 (configuration not stated),5.6µM*,x,x,20µM*,11µM*,40µM*
Cc1cc(=O)oc2cc(OCC(=O)Nc3c(C(C)C)cccc3C(C)C)ccc12,9%[59 µM],x,x,2%,-17%,-4%
Oc1c(C(c2ccccn2)N2CCCCC2)cc(Cl)c2cccnc12 (configuration not stated),7.1µM*,-93*,-92*,u,22µM*,7.9µM*
COc1ccc(C(=O)NC(=S)N2CCCC2)cc1,x,-11,0,11%,-18%,-3%
COc1cccc(Nc2nc(-c3cccc(N4C(=O)c5ccccc5C4=O)c3)cs2)c1,14µM*,-4,3,u,u,u
c1ccc(Nc2c(-c3c[nH]c4ccccc34)nc3ccccn23)cc1,u,x,x,u,u,-26%
